Values without a mark were called inactive. Inconclusive results are not listed. Where a call stands in place of a potency, no number is given. Active and inactive are the calls of the source. Unless noted, calls follow the shape of the dose curve; as a rule, active = well fitted curve in the direction sought with a large enough effect; inconclusive = small, poorly fitted or top-dose-only effect, or another doubt; inactive = no such curve, though single readings can be large; an effect the other way counts as inactive or inconclusive.
What was measured:
[1] = molecular target: Glucocorticoid receptor (Homo sapiens) (UniProt P04150); test: GR-GFP Redistribution (AID 450;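 active = compounds whose dose series gives a full or clear partial fitted curve of increased nuclear translocation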; also: potency is read from the fitted curve at half-maximal effect); conditions: U2OS GR-GFP nuclear translocation, laser cytometry, 2 h
Glucocorticoid receptor (Homo sapiens), sequence (P04150 whole entry, looked up, the tested form may be a part): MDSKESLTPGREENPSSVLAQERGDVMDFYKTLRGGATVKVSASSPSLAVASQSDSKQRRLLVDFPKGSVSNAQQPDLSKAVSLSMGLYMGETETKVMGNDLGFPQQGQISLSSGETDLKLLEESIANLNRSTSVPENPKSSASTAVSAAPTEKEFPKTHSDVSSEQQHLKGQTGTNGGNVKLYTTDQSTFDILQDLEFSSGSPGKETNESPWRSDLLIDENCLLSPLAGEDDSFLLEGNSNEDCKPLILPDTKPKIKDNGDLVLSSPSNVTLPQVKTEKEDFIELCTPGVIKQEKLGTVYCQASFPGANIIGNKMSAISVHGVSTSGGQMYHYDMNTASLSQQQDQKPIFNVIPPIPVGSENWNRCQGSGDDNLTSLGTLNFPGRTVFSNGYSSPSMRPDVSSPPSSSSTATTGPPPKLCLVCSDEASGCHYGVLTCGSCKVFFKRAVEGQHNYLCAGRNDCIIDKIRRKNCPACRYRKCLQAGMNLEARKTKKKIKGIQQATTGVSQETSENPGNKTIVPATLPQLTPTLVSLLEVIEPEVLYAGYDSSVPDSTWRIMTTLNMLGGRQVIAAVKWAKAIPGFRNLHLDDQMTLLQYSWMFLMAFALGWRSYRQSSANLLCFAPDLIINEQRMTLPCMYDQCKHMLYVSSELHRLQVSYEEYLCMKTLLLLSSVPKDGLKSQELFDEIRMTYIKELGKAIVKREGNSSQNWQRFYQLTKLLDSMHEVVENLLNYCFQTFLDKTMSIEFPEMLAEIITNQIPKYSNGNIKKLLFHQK

[2] = molecular target: Glucocorticoid receptor (Homo sapiens) (UniProt P04150); test: GR-EFC Redistribution (AID 451; calls by dose curve; also: potency is read from the fitted curve at half-maximal effect); conditions: CHO-K1 GR-EFC translocation, beta-gal luminescence, 2 h
In short: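 Translocation of GR-ED fusion to nuclear EA restores b-gal, read by luminescence after 1 h room-temperature detection. Engineered CHO-K1 biosensor cells, 1,000/well, exposed 2 h at 37 C to titrations up to 46 uM final.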

[3] = molecular target: DNA dC->dU-editing enzyme APOBEC-3G (Homo sapiens) (UniProt Q9HC16); test: qHTS for inhibitors of Vif-A3G interactions: Validation (AID 588379); conditions: Vif-A3G protein interaction assay; series mostly up to 46.1 µM; also: potency is read from the fitted curve at half-maximal effect
DNA dC->dU-editing enzyme APOBEC-3G (Homo sapiens), sequence (Q9HC16 whole entry, looked up): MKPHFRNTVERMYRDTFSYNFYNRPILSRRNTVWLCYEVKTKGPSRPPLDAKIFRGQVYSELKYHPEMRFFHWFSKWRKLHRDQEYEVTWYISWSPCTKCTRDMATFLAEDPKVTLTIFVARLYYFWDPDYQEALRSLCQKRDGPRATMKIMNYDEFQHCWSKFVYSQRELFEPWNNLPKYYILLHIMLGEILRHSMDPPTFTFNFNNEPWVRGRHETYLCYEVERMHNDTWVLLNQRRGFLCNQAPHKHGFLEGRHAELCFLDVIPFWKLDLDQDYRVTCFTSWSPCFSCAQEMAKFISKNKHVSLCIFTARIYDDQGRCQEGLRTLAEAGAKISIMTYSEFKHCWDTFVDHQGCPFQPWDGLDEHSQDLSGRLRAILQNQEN
In short: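 HeLa cells stably expressing Vif and A3G-eYFP, 700 cells/well, incubated overnight at 37 deg C, then exposed to compound overnight at 37 deg C. Inhibition of Vif-mediated degradation read as increased yellow fluorescence (Ex 488/Em 500-530) by laser-scanning cytometry.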

[4] = system: Zika virus NS2B-NS3 protease; test: Primary screen GU AMC qHTS for Zika virus inhibitors (AID 1347154); conditions: Zika NS2B-NS3 unlinked protease, AMC fluorogenic substrate; series mostly up to 54.1 µM; also: nearly all actives have a fitted effect of over 70% in size
In short: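 Fluorogenic AMC-substrate cleavage by noncovalent NS2B-NS3 protease complex (25 nM, pH 8.0 Tris buffer with Tween 20) followed for 15 minutes at room temperature (~20% conversion). Percent inhibition from ex340/em450 signal change, fitted by 4-parameter Hill equation.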

[5] = Primary qHTS for small molecule stabilizers of the endoplasmic reticulum resident proteome: Secreted ER Calcium Modulated Protein (SERCaMP) assay (AID 1508630); conditions: SH-SY5Y GLuc-SERCaMP (Gaussia luciferase released on ER calcium loss) secretion, thapsigargin, luminescence; series mostly up to 38.4 µM
In short: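 GLuc-SERCaMP-expressing SH-SY5Y cells, pretreated 16 h with compound, are challenged with thapsigargin to empty ER calcium stores; after 4 h, coelenterazine is added directly to the medium and luminescence is imaged.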

[6] = molecular target: Mitogen-activated protein kinase 10 (Mus musculus) (UniProt Q61831); test: JNK3 AlphaScreen Assay (AID 530; active = well fitted curve in either direction with a large enough effect, not every such curve was filed as active;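 also: kinase came from lysate of stimulated human HepG2 cells; signal reports phosphorylation of biotinylated GST-cJun 1-79 at Ser73 with 10 µM ATP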); conditions: JNK3 lysate, c-Jun phosphorylation; series mostly up to 57.1 µM
In short: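 Compound titrations were preincubated 15 minutes at room temperature with substrate, antibody and pre-activated JNK3-containing HepG2 lysate. Reactions were started with 10 uM ATP and stopped with EDTA-containing bead buffer for AlphaScreen detection.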

[7] = molecular target: 3',5'-cyclic-AMP phosphodiesterase 4B (Homo sapiens) (UniProt Q07343); test: qHTS Assay for Inhibitors of PDE-IV (AID 607; active = well fitted activation curve with a large enough effect in the main read-out, with a control signal flat, not every such curve was filed as active); conditions: HEK293 ACTOne CNG channel cells, membrane potential fluorescence; series mostly up to 22.9 µM
3',5'-cyclic-AMP phosphodiesterase 4B (Homo sapiens), sequence (Q07343 whole entry, looked up): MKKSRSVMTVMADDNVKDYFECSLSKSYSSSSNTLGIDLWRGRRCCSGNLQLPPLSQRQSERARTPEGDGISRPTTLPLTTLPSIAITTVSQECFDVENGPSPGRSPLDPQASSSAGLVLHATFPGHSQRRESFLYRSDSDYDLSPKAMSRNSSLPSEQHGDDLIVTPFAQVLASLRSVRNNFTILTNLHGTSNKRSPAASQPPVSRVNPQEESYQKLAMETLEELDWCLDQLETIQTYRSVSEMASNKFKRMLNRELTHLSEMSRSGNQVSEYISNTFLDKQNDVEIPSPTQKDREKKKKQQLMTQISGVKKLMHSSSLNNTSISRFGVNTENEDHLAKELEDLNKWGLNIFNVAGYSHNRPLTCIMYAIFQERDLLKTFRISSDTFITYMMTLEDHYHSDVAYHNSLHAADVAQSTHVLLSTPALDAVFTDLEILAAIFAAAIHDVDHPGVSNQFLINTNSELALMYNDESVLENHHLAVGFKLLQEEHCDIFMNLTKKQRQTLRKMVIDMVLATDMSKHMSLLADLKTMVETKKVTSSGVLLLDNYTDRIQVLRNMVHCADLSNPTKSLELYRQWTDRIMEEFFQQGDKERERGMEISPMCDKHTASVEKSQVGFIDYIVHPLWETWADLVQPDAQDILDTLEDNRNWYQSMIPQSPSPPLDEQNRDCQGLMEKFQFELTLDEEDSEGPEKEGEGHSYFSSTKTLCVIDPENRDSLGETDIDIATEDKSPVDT
In short: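 Live HEK293 cells with a modified cyclic nucleotide-gated (CNG) channel report intracellular cAMP via membrane-potential dye fluorescence (ex 535/em 590 nm). Endogenous PDE-IV was targeted. Compounds were tested at up to 22.9 uM final; RO 20-1724 100 uM served as control.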

[8] = molecular target: Cytochrome P450 3A4 (Homo sapiens) (UniProt P08684); test: qHTS Assay for Activators of Cytochrome P450 3A4 (AID 885); conditions: recombinant CYP3A4, Luciferin-PPXE luminescence, 60 min; series mostly up to 57.1 µM; also: nearly all actives have a fitted effect of over 65% in size
Cytochrome P450 3A4 (Homo sapiens), sequence (P08684 whole entry, looked up): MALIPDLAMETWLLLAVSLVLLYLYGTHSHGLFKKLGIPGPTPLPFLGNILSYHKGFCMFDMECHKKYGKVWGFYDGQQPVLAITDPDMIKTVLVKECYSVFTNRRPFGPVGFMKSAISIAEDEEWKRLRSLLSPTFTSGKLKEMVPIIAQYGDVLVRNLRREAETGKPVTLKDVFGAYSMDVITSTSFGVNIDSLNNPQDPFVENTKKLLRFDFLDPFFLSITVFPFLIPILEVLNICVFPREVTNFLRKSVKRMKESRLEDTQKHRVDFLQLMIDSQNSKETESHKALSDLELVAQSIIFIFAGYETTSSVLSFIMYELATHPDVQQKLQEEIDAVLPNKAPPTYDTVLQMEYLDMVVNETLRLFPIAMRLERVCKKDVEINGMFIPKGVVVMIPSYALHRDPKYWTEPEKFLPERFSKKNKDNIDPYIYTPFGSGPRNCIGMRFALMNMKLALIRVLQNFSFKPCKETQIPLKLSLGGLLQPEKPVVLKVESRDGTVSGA
In short: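 Quantitative HTS format: compounds preincubated with 20nM human CYP3A4 and Luciferin-PPXE substrate at KM, reaction started by NADPH regeneration, stopped after 60 min, luciferase luminescence read 20 min later.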

[9] = molecular target: Ubiquitin carboxyl-terminal hydrolase 1 (Homo sapiens) (UniProt O94782); test: Inhibitors of USP1/UAF1: Pilot qHTS (AID 504865); conditions: purified USP1/UAF1, Ub-rhodamine cleavage fluorescence; series mostly up to 114 µM;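 also: rhodamine fluorescence freed from ubiquitin-rhodamine substrate followed over time; top concentration of the series differs between compounds; nearly all actives have a fitted effect of over 35% in size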
Ubiquitin carboxyl-terminal hydrolase 1 (Homo sapiens), sequence (O94782 whole entry, looked up): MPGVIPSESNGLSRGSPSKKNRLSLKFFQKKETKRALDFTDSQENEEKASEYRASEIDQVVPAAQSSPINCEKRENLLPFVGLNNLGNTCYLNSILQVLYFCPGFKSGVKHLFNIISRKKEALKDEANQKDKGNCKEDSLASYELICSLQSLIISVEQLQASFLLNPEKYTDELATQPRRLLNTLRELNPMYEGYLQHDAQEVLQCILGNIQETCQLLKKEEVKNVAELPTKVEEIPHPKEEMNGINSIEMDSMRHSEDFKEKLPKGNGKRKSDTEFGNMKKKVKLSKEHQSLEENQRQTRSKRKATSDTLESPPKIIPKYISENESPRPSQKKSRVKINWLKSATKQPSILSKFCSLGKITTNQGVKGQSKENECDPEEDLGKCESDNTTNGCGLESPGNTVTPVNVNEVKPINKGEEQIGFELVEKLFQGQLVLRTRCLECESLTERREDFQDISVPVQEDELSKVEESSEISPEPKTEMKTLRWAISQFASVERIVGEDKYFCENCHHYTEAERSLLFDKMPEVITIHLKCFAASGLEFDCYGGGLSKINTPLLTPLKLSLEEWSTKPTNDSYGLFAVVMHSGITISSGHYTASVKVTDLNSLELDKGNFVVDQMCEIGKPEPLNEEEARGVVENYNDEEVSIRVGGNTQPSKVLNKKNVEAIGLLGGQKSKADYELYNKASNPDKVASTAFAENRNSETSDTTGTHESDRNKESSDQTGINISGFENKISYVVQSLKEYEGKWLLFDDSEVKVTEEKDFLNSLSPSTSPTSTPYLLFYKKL
In short: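 In 50mM HEPES pH 7.8 containing 0.5mM EDTA, 1mM TCEP, 0.1 mg/ml BSA and 0.01% Tween-20, 1nM USP1/UAF1 is exposed to compound for 15 min, then Ub-Rho (150nM final) is added and fluorescence is read over time.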

[10] = molecular target: Cytochrome P450 3A4 (Homo sapiens) (UniProt P08684); test: qHTS Assay for Inhibitors and Substrates of Cytochrome P450 3A4 (AID 884); conditions: recombinant CYP3A4, Luciferin-PPXE luminescence; series mostly up to 57.1 µM; also: nearly all actives have a fitted effect of over 50% in size; also: potency is read from the fitted curve at half-maximal effect
In short: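 20 nM human CYP3A4 with 25 uM Luciferin-PPXE (at KM) in 200 mM KPO4, preincubated 10 min with compound; NADPH regeneration started a 60 min RT reaction. Luciferin detected by luminescence, normalized to 57 uM ketoconazole as full inhibition.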

[11] = molecular target: Cytochrome P450 2C9 (Homo sapiens) (UniProt P11712); test: qHTS Assay for Inhibitors and Substrates of Cytochrome P450 2C9 (AID 883); conditions: recombinant CYP2C9, luciferin-H luminescence, 60 min; series mostly up to 57.1 µM; also: potency is read from the fitted curve at half-maximal effect; nearly all actives have a fitted effect of over 60% in size
Cytochrome P450 2C9 (Homo sapiens), sequence (P11712 whole entry, looked up): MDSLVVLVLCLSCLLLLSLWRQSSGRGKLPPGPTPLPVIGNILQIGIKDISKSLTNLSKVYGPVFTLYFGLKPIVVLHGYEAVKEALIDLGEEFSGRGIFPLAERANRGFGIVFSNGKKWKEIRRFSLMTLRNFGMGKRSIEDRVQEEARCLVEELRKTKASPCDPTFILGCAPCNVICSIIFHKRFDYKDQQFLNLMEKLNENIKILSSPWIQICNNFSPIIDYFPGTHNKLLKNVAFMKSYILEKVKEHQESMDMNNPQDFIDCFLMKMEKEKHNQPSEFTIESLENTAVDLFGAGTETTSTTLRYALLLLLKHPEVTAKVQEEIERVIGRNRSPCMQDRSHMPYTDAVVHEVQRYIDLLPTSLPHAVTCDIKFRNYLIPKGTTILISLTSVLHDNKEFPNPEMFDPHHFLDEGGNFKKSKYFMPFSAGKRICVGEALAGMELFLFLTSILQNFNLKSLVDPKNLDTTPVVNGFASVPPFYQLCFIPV
In short: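 Luminescent read-out of deoxyluciferin hydroxylation, normalized to 57uM sulphaphenazole (AC100). Reaction: 10nM enzyme, 100uM Luciferin-H (equal to KM), 25mM KPO4, 10 min compound preincubation, then 60 min with NADPH regeneration, both at 37C.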

Compound | Potency [1] [µM] | Potency [2] [µM] | Potency [3] | Potency [4] | Potency [5] | Potency [6] | Potency [7] | Potency [8] | Potency [9] | Potency [10] | Potency [11]
c1ccc(CN2CCC3(CCc4ccccc43)CC2)cc1 | > 46 | > 46 | inactive | inactive | inactive |  |  |  |  |  | 
CC(C)C[C@H](NC(=O)N1CCCCCC1)C(=O)N[C@H](Cc1cn(C)c2ccccc12)C(=O)N[C@H](Cc1ccccn1)C(=O)O | > 46 | > 46 | inactive | inactive | inactive | inactive | inactive | inactive | inactive |  | 
CC(=O)[C@H](CC(C)C)NC(=O)[C@@H](CC(C)C)NC(=O)[C@H](CC(C)C)NC(=O)OCc1ccccc1 | > 46 | > 46 | 0.335 µM (active) | inactive | inactive | inactive | inactive |  |  |  | 
Cc1ccc(-c2nn(CC(C)(C)C)c3ncnc(N)c23)cc1 | > 46 | > 46 | inactive | inactive | inactive | inactive |  |  |  |  | 
CC(C)(C)c1cc(O)c(C(C)(C)C)cc1O | > 46 | > 46 | inactive | inactive | inactive |  |  |  |  |  | 
O=C(NC1CCN(Cc2ccccc2)CC1)c1ccc(I)cc1 | > 46 | > 46 | inactive | inactive | inactive | inactive | inactive |  | inactive | inactive | 
COC(=O)/C=C\c1cc(O)ccc1O | > 46 | > 46 | 18.8 µM (active) | inactive | inactive | inactive | inactive |  | inactive |  | 7.94 µM (active)
O=c1nc2ccccc2c2n1C[C@H](CN1CCN(c3ccccc3)CC1)N2 | > 46 | > 46 | inactive | inactive | inactive | inactive | inactive |  | inactive |  | 
COc1cccc(CNc2ccc3nc(-c4ccc(N)cc4)c(OC)n3n2)c1 | > 46 |  | inactive | inactive | inactive | inactive |  | inactive | inactive | 5.01 µM (active) | 
CNC(=O)[C@H]1O[C@H](n2cnc3c(NCc4cccc(I)c4)nc(Cl)nc32)[C@@H](O)[C@@H]1O | > 46 | > 46 | inactive | inactive | inactive |  | inactive |  |  |  | 
